{
  "source": "PubChem BioAssay (EPA / NIEHS)",
  "note": "Values joined by “and” are separate entries in the source; they are usually repeats but may differ in a detail not shown here. Equal entries are not always repeated. Records with an inconclusive call do not appear. A structure can be active in one record and inactive in another. Active and inactive are the calls of the source. How the source made its calls: active means hit-call score of the fitted dose curve at least 0.9, where 1 is the maximum; inconclusive means response in the unintended direction; inactive means score below 0.9.",
  "data": [
    {"tested_on": "not listed separately", "experiment": "TOX21_p53_BLA_p4_viability: Viability Assessment in the Tox21 HCT-116 p53 Agonism Beta-lactamase Assay, Phase 4 (AID 2283597);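 further: hits lower the luminescence signal meaning cytotoxicity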", "method_in_brief": "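4000 HCT116 cells per well; 5 h attachment; compounds from DMSO, 217-fold dilution; 16 h at 37C. Then CCF4-AM, 2 h RT, followed by CellTiter-Glo, 30 min RT, luminescence. Decrease = cytotoxicity.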", "values": [
      {"smiles": "C#CC1(O)CCCCC1", "outcome": "inactive"},
      {"smiles": "O=c1[nH]c(Cl)c(Cl)cc1Cl", "outcome": "inactive"},
      {"smiles": "Nc1ccccc1C(=O)OCCc1ccccc1", "outcome": "inactive"},
      {"smiles": "N#Cc1cccc(C#N)c1", "outcome": "inactive"},
      {"smiles": "O=C(O)CCCc1ccc(N(CCCl)CCCl)cc1", "outcome": "inactive"},
      {"smiles": "Nc1cc(Cl)cc(Cl)c1", "outcome": "inactive"},
      {"smiles": "COC(C)(C)CCC[C@H](C)C/C=C/C(C)=C/C(=O)OC(C)C", "outcome": "inactive"},
      {"smiles": "BrCBr", "outcome": "inactive"},
      {"smiles": "CCc1cccc(C)c1N(C(=O)CCl)[C@@H](C)COC", "outcome": "inactive"},
      {"smiles": "CC(Cc1ccc(C(C)(C)C)cc1)CN1C[C@@H](C)O[C@@H](C)C1", "note": "(stereo partly specified)", "outcome": "inactive"},
      {"smiles": "O=C(O)c1cc[c]([Hg][Cl])cc1", "outcome": "inactive"},
      {"smiles": "O=S(=O)(c1ccccc1)c1ccccc1", "outcome": "inactive"},
      {"smiles": "CN(C)C(=O)C(c1ccccc1)c1ccccc1", "outcome": "inactive"},
      {"smiles": "CC1CCCC1.[C-]#[O+].[C-]#[O+].[C-]#[O+].[Mn]", "outcome": "inactive"},
      {"smiles": "O=C(O)COc1ccccc1", "outcome": "inactive"},
      {"smiles": "[Cl][Sb]([Cl])[Cl]", "outcome": "inactive"},
      {"smiles": "Cc1ccc(N(SC(F)(Cl)Cl)S(=O)(=O)N(C)C)cc1", "AC50": "87.1 µM (active)"},
      {"smiles": "CC1(C)CC(=O)CC(C)(C)N1[O]", "outcome": "inactive"},
      {"smiles": "O=CNC(N1CCN(C(NC=O)C(Cl)(Cl)Cl)CC1)C(Cl)(Cl)Cl", "note": "(stereo unspecified)", "outcome": "inactive"},
      {"smiles": "Oc1cc(Cl)ccc1Cl", "outcome": "inactive"},
      {"smiles": "O=[N+]([O-])c1cc(C(F)(F)F)c(Cl)c([N+](=O)[O-])c1Cl", "AC50": "35.9 µM (active)"},
      {"smiles": "C[C@]12CCC(=O)C(O)=C1CC[C@@H]1[C@@H]2CC[C@]2(C)C(=O)CC[C@@H]12", "outcome": "inactive"},
      {"smiles": "CSc1nc(N=[N+]=[N-])nc(NC(C)C)n1", "outcome": "inactive"},
      {"smiles": "O=[N+]([O-])O.O=[N+]([O-])O.[Cd]", "outcome": "inactive"}
    ]},
    {"target": "Cellular tumor antigen p53 (Homo sapiens) (UniProt P04637)", "sequence (P04637 whole entry, looked up)": "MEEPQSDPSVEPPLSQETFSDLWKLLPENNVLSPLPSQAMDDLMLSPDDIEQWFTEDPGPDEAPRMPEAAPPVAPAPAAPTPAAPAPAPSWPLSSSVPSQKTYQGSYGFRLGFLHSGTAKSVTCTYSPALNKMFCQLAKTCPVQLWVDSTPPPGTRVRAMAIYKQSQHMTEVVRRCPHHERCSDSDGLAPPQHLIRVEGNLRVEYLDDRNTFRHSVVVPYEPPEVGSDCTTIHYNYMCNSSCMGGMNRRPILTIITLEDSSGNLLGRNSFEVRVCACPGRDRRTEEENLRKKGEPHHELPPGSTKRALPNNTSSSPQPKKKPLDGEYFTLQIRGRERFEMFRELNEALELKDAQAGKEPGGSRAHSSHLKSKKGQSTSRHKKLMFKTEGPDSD", "experiment": "TOX21_p53_BLA_p5_ratio: Tox21 HCT-116 p53 Agonism Beta-lactamase Assay, Ratio, Phase 5 (AID 2283599)", "method_in_brief": "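HCT-116 p53-bla cells (4000/well) plated 5 h, dosed with compound (217-fold DMSO dilution) for 16 h at 37 C; CCF4-AM substrate 2 h at room temperature. Activity is the 460/530 nm emission ratio (405 nm excitation), fitted in gain-of-signal direction versus DMSO.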", "values": [
      {"smiles": "O=c1[nH]c(Cl)c(Cl)cc1Cl", "outcome": "inactive"},
      {"smiles": "[CH3][Sn]([Cl])([Cl])[Cl]", "outcome": "inactive"},
      {"smiles": "Nc1ccccc1C(=O)OCCc1ccccc1", "outcome": "inactive"},
      {"smiles": "N#Cc1cccc(C#N)c1", "outcome": "inactive"},
      {"smiles": "O=C(O)CCCc1ccc(N(CCCl)CCCl)cc1", "AC50": "62.6 µM (active) and 64.8 µM (active) and 27.3 µM (active)"},
      {"smiles": "Nc1cc(Cl)cc(Cl)c1", "outcome": "inactive"},
      {"smiles": "COC(C)(C)CCC[C@H](C)C/C=C/C(C)=C/C(=O)OC(C)C", "outcome": "inactive"},
      {"smiles": "BrCBr", "outcome": "inactive"},
      {"smiles": "CCc1cccc(C)c1N(C(=O)CCl)[C@@H](C)COC", "outcome": "inactive"},
      {"smiles": "O=C(O)c1cc[c]([Hg][Cl])cc1", "outcome": "inactive"},
      {"smiles": "O=S(=O)(c1ccccc1)c1ccccc1", "outcome": "inactive"},
      {"smiles": "CN(C)C(=O)C(c1ccccc1)c1ccccc1", "outcome": "inactive"},
      {"smiles": "CC1CCCC1.[C-]#[O+].[C-]#[O+].[C-]#[O+].[Mn]", "outcome": "inactive"},
      {"smiles": "O=C(O)COc1ccccc1", "outcome": "inactive"},
      {"smiles": "[Cl][Sb]([Cl])[Cl]", "outcome": "inactive"},
      {"smiles": "Cc1ccc(N(SC(F)(Cl)Cl)S(=O)(=O)N(C)C)cc1", "outcome": "inactive"},
      {"smiles": "O=CNC(N1CCN(C(NC=O)C(Cl)(Cl)Cl)CC1)C(Cl)(Cl)Cl", "note": "(stereo unspecified)", "outcome": "inactive"},
      {"smiles": "O=[N+]([O-])c1cc(C(F)(F)F)c(Cl)c([N+](=O)[O-])c1Cl", "AC50": "21 µM (active)"},
      {"smiles": "C[C@]12CCC(=O)C(O)=C1CC[C@@H]1[C@@H]2CC[C@]2(C)C(=O)CC[C@@H]12", "outcome": "inactive"},
      {"smiles": "CSc1nc(N=[N+]=[N-])nc(NC(C)C)n1", "outcome": "inactive"}
    ]},
    {"tested_on": "not listed separately", "experiment": "TOX21_p53_BLA_p5_viability: Viability Assessment in the Tox21 HCT-116 p53 Agonism Beta-lactamase Assay, Phase 5 (AID 2283600)", "method_in_brief": "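Decreased CellTiter-Glo luminescence denotes lost viability. Exposure: 16 h at 37C, 5% CO2, with compounds from DMSO stocks diluted 217-fold in wells of 4000 cells.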", "values": [
      {"smiles": "O=c1[nH]c(Cl)c(Cl)cc1Cl", "outcome": "inactive"},
      {"smiles": "Nc1ccccc1C(=O)OCCc1ccccc1", "outcome": "inactive"},
      {"smiles": "N#Cc1cccc(C#N)c1", "outcome": "inactive"},
      {"smiles": "O=C(O)CCCc1ccc(N(CCCl)CCCl)cc1", "outcome": "inactive"},
      {"smiles": "Nc1cc(Cl)cc(Cl)c1", "outcome": "inactive"},
      {"smiles": "BrCBr", "outcome": "inactive"},
      {"smiles": "CCc1cccc(C)c1N(C(=O)CCl)[C@@H](C)COC", "outcome": "inactive"},
      {"smiles": "CC(Cc1ccc(C(C)(C)C)cc1)CN1C[C@@H](C)O[C@@H](C)C1", "note": "(stereo partly specified)", "outcome": "inactive"},
      {"smiles": "O=S(=O)(c1ccccc1)c1ccccc1", "outcome": "inactive"},
      {"smiles": "CN(C)C(=O)C(c1ccccc1)c1ccccc1", "outcome": "inactive"},
      {"smiles": "C=CCc1ccc(OC(=O)Cc2ccccc2)c(OC)c1", "outcome": "inactive"},
      {"smiles": "CC1CCCC1.[C-]#[O+].[C-]#[O+].[C-]#[O+].[Mn]", "outcome": "inactive"},
      {"smiles": "O=C(O)COc1ccccc1", "outcome": "inactive"},
      {"smiles": "[Cl][Sb]([Cl])[Cl]", "outcome": "inactive"},
      {"smiles": "Cc1ccc(N(SC(F)(Cl)Cl)S(=O)(=O)N(C)C)cc1", "outcome": "inactive"},
      {"smiles": "CC1(C)CC(=O)CC(C)(C)N1[O]", "outcome": "inactive"},
      {"smiles": "O=CNC(N1CCN(C(NC=O)C(Cl)(Cl)Cl)CC1)C(Cl)(Cl)Cl", "note": "(stereo unspecified)", "outcome": "inactive"},
      {"smiles": "Oc1cc(Cl)ccc1Cl", "outcome": "inactive"},
      {"smiles": "O=[N+]([O-])c1cc(C(F)(F)F)c(Cl)c([N+](=O)[O-])c1Cl", "AC50": "46.1 µM (active)"},
      {"smiles": "C[C@]12CCC(=O)C(O)=C1CC[C@@H]1[C@@H]2CC[C@]2(C)C(=O)CC[C@@H]12", "outcome": "inactive"},
      {"smiles": "O=[N+]([O-])O.O=[N+]([O-])O.[Cd]", "outcome": "inactive"}
    ]},
    {"target": "Cellular tumor antigen p53 (Homo sapiens) (UniProt P04637)", "experiment": "TOX21_p53_BLA_p4_ratio: Tox21 HCT-116 p53 Agonism Beta-lactamase Assay, Ratio, Phase 4 (AID 2283601)", "method_in_brief": "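HCT-116 p53 beta-lactamase reporter cells (4000/well) preincubated 5 h, then compound (217-fold dilution of DMSO stock) for 16 h at 37C. CCF4-AM substrate added 2 h at room temperature; 460/530 nm emission ratio fitted upward versus DMSO.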", "values": [
      {"smiles": "C#CC1(O)CCCCC1", "outcome": "inactive"},
      {"smiles": "O=c1[nH]c(Cl)c(Cl)cc1Cl", "outcome": "inactive"},
      {"smiles": "[CH3][Sn]([Cl])([Cl])[Cl]", "outcome": "inactive"},
      {"smiles": "Nc1ccccc1C(=O)OCCc1ccccc1", "outcome": "inactive"},
      {"smiles": "N#Cc1cccc(C#N)c1", "outcome": "inactive"},
      {"smiles": "O=C(O)CCCc1ccc(N(CCCl)CCCl)cc1", "AC50": "71 µM (active)", "outcome": "inactive"},
      {"smiles": "Nc1cc(Cl)cc(Cl)c1", "outcome": "inactive"},
      {"smiles": "COC(C)(C)CCC[C@H](C)C/C=C/C(C)=C/C(=O)OC(C)C", "outcome": "inactive"},
      {"smiles": "BrCBr", "outcome": "inactive"},
      {"smiles": "CCc1cccc(C)c1N(C(=O)CCl)[C@@H](C)COC", "outcome": "inactive"},
      {"smiles": "CC(Cc1ccc(C(C)(C)C)cc1)CN1C[C@@H](C)O[C@@H](C)C1", "note": "(stereo partly specified)", "outcome": "inactive"},
      {"smiles": "O=C(O)c1cc[c]([Hg][Cl])cc1", "outcome": "inactive"},
      {"smiles": "O=S(=O)(c1ccccc1)c1ccccc1", "outcome": "inactive"},
      {"smiles": "O=P(O)(Oc1ccccc1)Oc1ccccc1", "outcome": "inactive"},
      {"smiles": "CC1CCCC1.[C-]#[O+].[C-]#[O+].[C-]#[O+].[Mn]", "outcome": "inactive"},
      {"smiles": "O=C(O)COc1ccccc1", "outcome": "inactive"},
      {"smiles": "[Cl][Sb]([Cl])[Cl]", "outcome": "inactive"},
      {"smiles": "CC1(C)CC(=O)CC(C)(C)N1[O]", "outcome": "inactive"},
      {"smiles": "O=[N+]([O-])c1cc(C(F)(F)F)c(Cl)c([N+](=O)[O-])c1Cl", "AC50": "21.9 µM (active)"},
      {"smiles": "CSc1nc(N=[N+]=[N-])nc(NC(C)C)n1", "outcome": "inactive"}
    ]}
  ]
}
